From PubChem BioAssay (NCI) come the findings set out here.

The panel holds about 83,000 compounds, 20% with a hit somewhere; the sample as a whole holds those more often.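 Results are percent growth after 48 hours of single-concentration exposure. 100 means growth as in untreated cells, lower positive values show inhibition; negative values down to -100 show cell death.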 Unmarked numbers belong to inactive results. Activity calls are given as the source filed them. How the source made its calls: active means growth percent below 10; inactive means the rest.

What all share (experiment): NCI-60 one-dose screen, 48 h (100 = growth as untreated, 0 = no growth, -100 = all killed)
Holding throughout (settings): 10 µM

Test [1] deals with K-562 leukemia.
Test [2] relates to MALME-3M melanoma.
Test [3] has as its system MDA-MB-231 breast.
For test [4], the system named is RXF 393 renal.
In test [5] the test system is SF-268 CNS.
Test [6] concerns SF-295 CNS.
In test [7] the test system is SF-539 CNS.
For test [8], the system named is UACC-257 melanoma.
Test [9] deals with M14 melanoma.
Test [10] deals with HCT-15 colon.
The test system of test [11] is HT29 colon.
In test [12] the test system is SNB-75 CNS.
The test system of test [13] is SNB-19 CNS.
Test [14] relates to U251 CNS.
The test system of test [15] is PC-3 prostate.
For test [16], the system named is SK-MEL-5 melanoma.
Test [17] has as its system UACC-62 melanoma.
Test [18] relates to LOX IMVI melanoma.
The subject of test [19] is SK-MEL-28 melanoma.
The test system of test [20] is SK-MEL-2 melanoma.

As for `CN(C)c1ccc(N=C2C=CC(=O)c3ccccc32)cc1`, the growth in test [1] was 69.8%; in test [2] it was -11.2% (active); in test [3], 59.5%; in test [4], 81.2%; in test [5], 73.9%; in [6], 60.5%. Further, the growth in [7] was 88.7%; in test [8], 65.3%; in test [9], -18.2% (active); in [10], 53.5%; in [11], 61.4%; in [12], 84.7%. Moreover, the growth in test [13] was 70.7%; in [14] it was 87.5%; in test [15] it was 65.2%; in test [16], -56.1% (active); in test [17], 22.5%; in test [18], 40.9%. Moreover, the growth in test [19] is 73.6%; in [20] it was 64.9%.

As to `Nc1cc2c(cc1Cl)-c1ccc([N+](=O)[O-])cc1/C2=N\O`, the growth is 30.5% in test [1]; 90.7% in test [2]; 105% in test [3]; 104% in test [4]; 79.1% in test [5]; 74.8% in [6]. Besides, the growth in [7] is 75.9%; in test [8], 103%; in [9], 78.2%; in test [10], 62.9%; in [11] it was 82.5%; in test [12] it was 66.6%. Further, the growth in test [13] is 93.6%; in test [14], 67.7%; in [15], 52%; in test [16] it was 82.5%; in test [17] it was 78%; in test [18] it was 53.8%. In addition, the growth in test [19] was 109%; in test [20], 106%.

As for `COc1ccc(C(=O)/C=C/c2cc(-c3cc(OC)c(OC)c(OC)c3)n[nH]2)cc1`, the growth was 5.85% (active) in test [1]; 69% in test [2]; 38.5% in [3]; 30.1% in [4]; 31.2% in test [5]; -23.8% (active) in test [6]. Further, the growth in test [7] was -25.6% (active); in [8], 70.8%; in [9] it was 54.6%; in test [10], 8.52% (active); in test [11] it was 1.28% (active); in test [12] it was 43.6%. The growth in [13] is 47.8%; in test [14], -2.19% (active); in test [15], 20.5%; in test [16], 57.2%; in test [17], 52.3%; in [18], -11.6% (active). Also, the growth is 79.4% in test [19] and 70.4% in test [20].

On to `N#CC1=C(Nc2ccccc2Cl)SC(c2ccccc2O)NC1=O` (stereo not given), for which the growth was 102% in [1]; 116% in test [2]; 113% in test [3]; 121% in test [4]; 112% in test [5]; 113% in [6]. Further, the growth in [7] is 99.6%; in [8] it was 37.1%; in test [9], 109%; in test [10], 119%; in test [11], 112%; in test [12] it was 103%. For the same compound, the growth was 111% in [13]; 104% in test [14]; 96.7% in [15]; 103% in test [16]; 103% in test [17]; 97.5% in [18]. Further, the growth in [19] is 109%; in [20], 114%.

As for `CC(=O)n1c(-c2ccc(Cl)c(Cl)c2)cn(-c2ccc(Cl)cc2)c1=O`, the growth in test [1] was -35% (active); in [2], 26.6%; in test [3], 33.3%; in [4], -31.2% (active); in test [5], -32.7% (active); in test [6] it was 1.9% (active). Also, the growth is -33.2% (active) in [7]; 57.5% in [8]; 34% in test [9]; 59% in [10]; 12.8% in [11]; -0.456% (active) in test [12]. Further, the growth in [13] was 18.4%; in test [14] it was 26.6%; in test [15] it was -31.2% (active); in [16], 9.15% (active); in test [17], 18%; in test [18], 18.2%. Also, the growth was 7.17% (active) in test [19] and 80.9% in [20].

Turning to `Nc1nc(Nc2ccccc2)n[nH]1`, the growth in test [1] is 98.6%; in [2], 98.5%; in test [3], 105%; in [4], 104%; in [5], 112%; in test [6], 98.1%. The growth in test [7] was 94.2%; in test [8], -7.13% (active); in test [9] it was 96.5%; in [10], 93.8%; in test [11], 105%; in test [12], 90.6%. In addition, the growth in test [13] was 94.6%; in test [14], 100%; in [15], 116%; in test [16] it was 106%; in [17] it was 90.7%; in test [18] it was 100%. Further, the growth in [19] is 109%; in test [20], 103%.

With `Cn1c([N+](=O)[O-])cnc1/C=C1\Oc2cc(Cl)ccc2C1=O`, the growth in test [1] was 35.8%; in test [2] it was -56.7% (active); in test [3] it was -27.7% (active); in test [4], -66.8% (active); in test [5], -37.4% (active); in test [6], 38.5%. Moreover, the growth in [7] is 28%; in [8], -42% (active); in [9], -34.7% (active); in test [10], 3.55% (active); in test [11], -25.4% (active); in test [12], 65.6%. For the same compound, the growth in test [13] was 15.6%; in test [14] it was -9% (active); in test [15], -12.5% (active); in test [16], -77.4% (active); in test [17], 7.22% (active); in test [18], -60.3% (active). For the same compound, the growth in test [19] is -9.7% (active); in [20], -55.2% (active).
